Compound activity: PubChem BioAssay, National Center for Advancing Translational Sciences (NCATS)
FBPA Giardia inh = qHTS Assay for Inhibitors of Fructose-1,6-bisphosphate Aldolase from Giardia Lamblia; A8B2U2; purified Giardia FBPA; Potency, µM (highest dose often 59.6 µM), inactives show top-dose activity, negative = inhibition, most hits filed as inhibitors; hit rate 0.71% among 290,000; note: potency is the fitted concentration of half-maximal effect; nearly all actives have a fitted effect of over 55% in size
Target sequence (A8B2U2 whole entry, looked up): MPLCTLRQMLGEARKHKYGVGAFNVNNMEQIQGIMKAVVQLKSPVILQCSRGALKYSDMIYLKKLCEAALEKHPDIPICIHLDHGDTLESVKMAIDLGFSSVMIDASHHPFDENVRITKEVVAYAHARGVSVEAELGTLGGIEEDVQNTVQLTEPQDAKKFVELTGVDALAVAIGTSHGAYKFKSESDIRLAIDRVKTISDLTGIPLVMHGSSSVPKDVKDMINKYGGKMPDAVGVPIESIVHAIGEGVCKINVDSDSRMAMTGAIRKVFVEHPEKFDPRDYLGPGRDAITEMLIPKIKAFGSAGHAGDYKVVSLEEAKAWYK
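Giardia FBPA (40 nM reagent) was preincubated 10 min at RT with compound (up to 57.5 uM final), then substrate plus GAPDH/TPI/NAD/arsenate coupling system with diaphorase/resazurin was added; resorufin fluorescence (525/598 nm) was read after 20 min.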
RE007 growth inh = qHTS Assay for Inhibitors of the HIV-1 protein Vpr | Potency, µM (top dose mostly 92.2 µM), for inactives: at the highest dose activity change, negative = less growth, actives largely listed as inhibitors | hit rate 0.21% among 360,000 | S. pombe RE007 Vpr strain, BacTiter-Glo ATP luminescence, 24 h; active = well fitted falling curve with a large enough effect; inconclusive = small, poorly fitted or top-dose-only effect; inactive = no such curve, though single readings can be large or run the other way; note: potency is the fitted concentration of half-maximal effect; nearly all actives have a fitted effect of over 50% in size
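Fission yeast RE007 carrying one integrated HIV-1 vpr copy, seeded at OD 0.01 in PMG+AL medium with 23 nL pinned compound. Grown 24 h at 30 degrees; viability read by BacTiter-Glo luminescence after 5 min.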
Tb PYK inh = qHTS of Trypanosoma Brucei Inhibitors. pyruvate kinase (Trypanosoma brucei), Q57TT1. TbPYK enzyme, Kinase-Glo Plus ATP luminescence, 45 min. Potency, µM (top dose mostly 76.8 µM), without a hit: at the top dose activity, negative = inhibition, actives largely listed as inhibitors. hit rate 0.12% among 410,000; note: potency is the fitted concentration of half-maximal effect; nearly all actives have a fitted effect of over 50% in size
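ADP (130 uM final) triggers the TbPYK reaction after compound addition; incubation is 45 min at room temperature. Kinase-Glo Plus is then added and luminescence imaged. Normalized data are fitted to concentration-effect curves.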
FMDV inh = High Throughput Screening for Foot and Mouth Disease Virus Antivirals; FMDV antiviral cell-based qHTS; Potency, µM (series often up to 57.9 µM), without a hit: top-dose activity change, negative = inhibition, actives largely listed as inhibitors; hit rate 1.2% among 410,000; AID 1159524, 2015; calls by dose curve; tested in HEK293T cells; note: read-out not given here; potency is the fitted concentration of half-maximal effect; nearly all actives have a fitted effect of over 45% in size
Sm TGR inh = qHTS Assay for the Inhibitors of Schistosoma Mansoni Peroxiredoxins; purified TGR, DTNB reduction, TNB absorbance 405 nm; Potency, µM (top dose mostly 114 µM), inactives show at the top dose activity change, negative = inhibition, actives largely listed as inhibitors; hit rate 3% among 360,000; AID 485364, 2010; note: potency is the fitted concentration of half-maximal effect; nearly all actives have a fitted effect of over 60% in size
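Kinetic colorimetric format: TGR-catalysed, NADPH-driven DTNB reduction monitored via TNB absorbance. Enzyme dispensed at 20 nM; compound exposure 15 min at room temperature before reaction start.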
HCMV antiviral = qHTS Assay for inhibitors of the human cytomegalovirus (HCMV); HFF cells, HCMV-luciferase reporter, 72 h; hits give low values; activity change, negative = inhibition, % at 57.5 µM; hit rate 4.5% among 410,000; in the data active = activity change below about -60%; inconclusive = no clear call, values can overlap the other calls; inactive = above about -39%
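After 16 h attachment at 37C, HFF cells received test compound and HCMV-luciferase (1 PFU/cell); reporter luminescence read 72 h later, data normalized against buffer-only and known inhibitor Salinomycin.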
* marks the source's active call; other numbers are inactive results; ? = inconclusive; . = no result given; + = active, no number; [ ] = dose if it differs, or a comment. A selection: hits, their analogues and other compounds. The true share with any hit is near 7.7%. Unless noted, calls come from the whole dose curve; as a rule, active = well fitted curve in the direction sought with a large enough effect; inconclusive = small, poorly fitted or top-dose-only effect, or another doubt; inactive = no such curve, though single readings can be large; an effect the other way counts as inactive or inconclusive. % is set by controls: 0 for no effect and ±100 for the full control effect.

SMILES	FBPA Giardia inh	RE007 growth inh	Tb PYK inh	FMDV inh	Sm TGR inh	HCMV antiviral
Cn1ncc2c(N3CCN(c4ccccc4F)CC3)ncnc21	0%	1%	-2%	?	8%	?
CC(NC(=O)COc1ccccc1-c1ccccc1)c1ccccc1 (stereo not given)	-3%	0%	-1%	?	6%	-69*
COc1cc(C=NNc2ccccc2)ccc1OC(=O)c1ccccc1	.	35%	0%	65%	.	15
Cc1ccc(C(=O)Cn2c(=N)n(N)c3ccccc32)cc1	-5%	17%	2%	40µM*	10%	39
CCOc1ccc(OCc2ccc(C(=O)NN=Cc3ccc[nH]3)cc2)cc1	.	6%	3%	-13%	.	+
CN(CCC#N)C(=O)Cn1nc(Cc2ccncc2)c2ccccc2c1=O	-3%	-17%	3%	-4%	0%	12
O=S(=O)(Nc1ccc(O)c2ncccc12)c1ccccc1F	.	.	-2%	51%	.	27
O=C(CSc1ncnc2nc[nH]c12)N1CCN(c2ccc(Cl)cc2)CC1	-7%	15%	4%	?	3%	-69*
COc1ccc(Cn2cc(CN3[C@@H](c4ccccc4)COc4cc(Br)ccc4S3(=O)=O)nn2)cc1	.	.	.	.	.	-14
Cc1ccc(-n2ncc3c(N4CCC(C(N)=O)CC4)ncnc32)c(C)c1	5%	-6%[3.69 µM]	.	53%	4%	.
COc1ccc(Nc2nc(S(=O)(=O)c3ccc(C)cc3)c(Cl)s2)cc1	0%	23%	-2%	?	5%	-94*
O=C(NC(=S)Nc1ccccc1CO)C1CCCCC1	.	0%	-3%	30%	.	-16
COc1cccc(NC(=O)Nc2cc(Cl)ccc2C)c1	0%	2%	-1%	-20%	0%	-60*
COCc1ccc(CN2CCOc3c(cc(-c4ccc(SC)cc4)cc3OC)C2)o1	.	.	.	-3%	.	.
CCc1cccc(NC(=O)c2cn3c4c(ccc(Cl)c4c2=O)OC(C)C3)c1 (stereo not given)	.	.	4%	-12%	-1%	-11
O=C(Nc1nccs1)C1CC(=O)N(Cc2ccco2)C1 (stereo not given)	0%	5%	1%	-8%	10µM*	-26
COc1cc2nc(C3CCC3)nc(N3CCN(c4ccccn4)CC3)c2cc1OC	-1%	-13%	5%	18µM*	-1%	.
COc1cccc(CN2CCC3(CCC(CNC(=O)c4cc(C)nn4C)O3)CC2)c1OC (stereo not given)	.	.	.	-7%	.	.
COc1ccc2[nH]c3c(c2c1)CCN1C(=O)C(CC(=O)NC/C=C(\C)CCC=C(C)C)C[C@H](C(=O)N(C(C)C)C(C)C)[C@@]31C (stereo not given in full)	.	-7%	1%	-9%	.	-103*
COc1ccc(N2CCN(C(=O)c3cnc(N4CCOCC4)c4ccccc34)CC2)cc1	.	.	3%	-13%	-8%	-9
COc1ccc2c(c1)C(c1ccc3c(c1)OCO3)CC(=O)O2 (stereo not given)	-3%[89.2 µM]	.	.	.	.	.
O=C(c1ccc2c(=O)n(CCc3ccccc3)c(=O)[nH]c2c1)N1CCN(c2ccc(F)cc2)CC1	-10%	-12%	-4%	11µM*	7%	-38
CCOc1ccc(C(=O)COC(=O)C2COc3ccccc3O2)cc1 (stereo not given)	.	-1%	1%	-27%	2%	82
O=S(=O)(c1ccc(Cl)cc1)c1cnc2ccccc2n1	6%	-4%	2%	25µM*	?	-32
Cc1ccc(/C=C2/SC(=S)N(CCCC(=O)Nc3ccc(O)cc3)C2=O)cc1	-4%	-8%	5%	7%	9%	-100*
